PubChem BioAssay (NCI)
This is part of a sample that, as a whole, favours compounds with a hit. Of some 83,000 tested, about 20% had one in any assay.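 Cell lines were cultured in 96-well plates, exposed to a single compound concentration, and assessed for percent growth 48 hours later.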 Activity calls are given as the source filed them. Rule for the calls: active = growth percent below 10; inactive = the rest.

What was measured:
Assay in all cases: NCI-60 one-dose screen, 48 h (100 = growth as untreated, 0 = no growth, -100 = all killed)
Conditions in all cases: 10 µM unless noted
NCI-H23 lung = test system: NCI-H23 lung
NCI-H226 lung = test system: NCI-H226 lung
NCI-H322M lung = test system: NCI-H322M lung
HOP-62 NSCLC = test system: HOP-62 NSCLC
NCI-H460 lung = test system: NCI-H460 lung
HOP-92 NSCLC = test system: HOP-92 NSCLC
NCI-H522 lung = test system: NCI-H522 lung
A549/ATCC NSCLC = test system: A549/ATCC NSCLC
786-0 renal = test system: 786-0 renal
COLO 205 colon = test system: COLO 205 colon

Measured: growth

CCN(CCO)CC(C)Nc1ccc([N+](=O)[O-])c2sc3ccccc3c(=O)c12 (stereo not given)
active: NCI-H460 lung 9.73% | HOP-92 NSCLC -0.953%
inactive: NCI-H23 lung 40.2% | NCI-H226 lung 14.4% | NCI-H322M lung 15.6% | HOP-62 NSCLC 36.9% | NCI-H522 lung 15.3% | A549/ATCC NSCLC 12.2% | 786-0 renal 34.3% | COLO 205 colon 15%

O=c1[nH]cnc2c1C(c1ccc(Br)cc1)c1sc3c(F)cccc3c1O2 (stereo not given)
inactive: NCI-H23 lung 92.8% | NCI-H226 lung 92.2% | NCI-H322M lung 88.1% | HOP-62 NSCLC 97.9% | NCI-H460 lung 94.7% | HOP-92 NSCLC 49.2% | NCI-H522 lung 88.1% | A549/ATCC NSCLC 96.3% | 786-0 renal 105% | COLO 205 colon 102%

CCN(CC)S(=O)(=O)c1ccc(S(=O)(=O)N2CCC[C@@H](C(=O)N3CCN(C(=O)OC(C)(C)C)CC3)C2)cc1
inactive: NCI-H23 lung 53.6% | NCI-H226 lung 77.9% | NCI-H322M lung 88.5% | HOP-62 NSCLC 66.1% | NCI-H460 lung 73.4% | HOP-92 NSCLC 74.9% | NCI-H522 lung 68.4% | A549/ATCC NSCLC 67.7% | 786-0 renal 92.8% | COLO 205 colon 108%

N=C(N)c1ccc(-c2ccc(-c3ccc(F)cc3)s2)s1
active: NCI-H23 lung -62.6% | NCI-H322M lung -29.7% | NCI-H460 lung -64.9% | NCI-H522 lung -72% | A549/ATCC NSCLC -65.8% | 786-0 renal -57.5% | COLO 205 colon -80.6%
inactive: NCI-H226 lung 90.4% | HOP-62 NSCLC 57% | HOP-92 NSCLC 28.5%

O=C(Cn1nnc2ccccc21)N/N=C/c1ccccc1F
inactive: NCI-H23 lung 105% | NCI-H226 lung 85.8% | NCI-H322M lung 93.6% | HOP-62 NSCLC 102% | NCI-H460 lung 104% | HOP-92 NSCLC 103% | NCI-H522 lung 84.9% | A549/ATCC NSCLC 89.2% | 786-0 renal 97.5% | COLO 205 colon 113%

CN1CCN(c2ccc(NC(=O)c3cncnc3Nc3ccc4c(ccn4Cc4cccc(F)c4)c3)cc2)CC1
active: HOP-62 NSCLC 8.44% | 786-0 renal -38.4% | COLO 205 colon -34%
inactive: NCI-H23 lung 72.6% | NCI-H226 lung 85.5% | NCI-H322M lung 92.9% | NCI-H460 lung 30.7% | HOP-92 NSCLC 59.9% | NCI-H522 lung 75.6% | A549/ATCC NSCLC 43.2%

CC1=C(C(=O)n2c3ccccc3c3ccccc32)C(c2cccc([N+](=O)[O-])c2)C(C(=O)n2c3ccccc3c3ccccc32)=C(C)N1
inactive: NCI-H23 lung 91.9% | NCI-H226 lung 96.9% | NCI-H322M lung 98.4% | HOP-62 NSCLC 102% | NCI-H460 lung 102% | HOP-92 NSCLC 93.8% | NCI-H522 lung 101% | A549/ATCC NSCLC 102% | 786-0 renal 103% | COLO 205 colon 108%

CCOC(=O)N1CCN(S(=O)(=O)c2oc(-c3ccc(Cl)cc3)nc2C#N)CC1
inactive: NCI-H23 lung 75.9% | NCI-H226 lung 93.4% | NCI-H322M lung 99.3% | HOP-62 NSCLC 96% | NCI-H460 lung 103% | HOP-92 NSCLC 97.6% | A549/ATCC NSCLC 96.8% | 786-0 renal 92.7% | COLO 205 colon 47%
active: NCI-H522 lung -6.61%

COc1ccc(C2CC(c3ccc4c(c3)OCO4)=Nc3c(N)ncnc3N2)cc1 (stereo not given)
inactive: NCI-H23 lung 107% | NCI-H226 lung 100% | NCI-H322M lung 95.4% | HOP-62 NSCLC 88.6% | NCI-H460 lung 111% | HOP-92 NSCLC 62.4% | NCI-H522 lung 108% | A549/ATCC NSCLC 104% | 786-0 renal 102% | COLO 205 colon 100%

COC(=O)c1c2c(n3ccc(C)cc13)C(=O)c1ccccc1C2=O
active: NCI-H460 lung 4.07% | A549/ATCC NSCLC -41.6%
inactive: NCI-H23 lung 50.9% | NCI-H226 lung 62.1% | NCI-H322M lung 22.1% | HOP-62 NSCLC 78.4% | HOP-92 NSCLC 76.7% | NCI-H522 lung 47.5% | 786-0 renal 80.3% | COLO 205 colon 42.5%

CCN1C(=O)N(CC)C2C1NN=c1s/c(=C3\C(=O)N(CCc4ccccc4)c4ccccc43)c(=O)n12 (stereo not given)
active: NCI-H460 lung 1.95% | NCI-H522 lung -5.28% | COLO 205 colon 7.44%
inactive: NCI-H23 lung 22.7% | NCI-H226 lung 24.8% | NCI-H322M lung 36.1% | HOP-62 NSCLC 24.4% | HOP-92 NSCLC 38.1% | A549/ATCC NSCLC 16.1% | 786-0 renal 22.1%

COc1ccc(Cn2cc(C(=O)N=Nc3c(O)[nH]c4c(Cl)cccc34)nn2)cc1
inactive: NCI-H23 lung 99.3% | NCI-H226 lung 102% | NCI-H322M lung 101% | HOP-62 NSCLC 110% | NCI-H460 lung 99.7% | HOP-92 NSCLC 105% | NCI-H522 lung 84% | A549/ATCC NSCLC 102% | 786-0 renal 106% | COLO 205 colon 114%

COc1cc(N2C(=O)[C@H](c3ccccc3)C2c2ccc(SC)cc2)cc(OC)c1OC (stereo not given in full)
active: NCI-H460 lung 4.99% | HOP-92 NSCLC -0.302% | NCI-H522 lung -9.45% | A549/ATCC NSCLC 4.39% | 786-0 renal 5.94% | COLO 205 colon -52%
inactive: NCI-H23 lung 16% | NCI-H226 lung 56.1% | NCI-H322M lung 37.7% | HOP-62 NSCLC 20.7%

CCc1ccc(CCC(=O)Nc2ncc(Cc3ccc(Cl)cc3)s2)o1
inactive: NCI-H23 lung 54.9% | NCI-H226 lung 61.8% | NCI-H322M lung 52% | HOP-62 NSCLC 30.9% | HOP-92 NSCLC 69.8% | A549/ATCC NSCLC 29.6% | 786-0 renal 41.2% | COLO 205 colon 12.3%
active: NCI-H460 lung 6.53% | NCI-H522 lung -3.33%

COc1cc(/C=C2\C(=O)N(c3c(Cl)cccc3Cl)c3ccccc32)cc(OC)c1OCCCCCCn1c2ccccc2c(=O)c2ccccc21
inactive: NCI-H23 lung 103% | NCI-H226 lung 95.4% | NCI-H322M lung 95.7% | HOP-62 NSCLC 95.4% | NCI-H460 lung 110% | HOP-92 NSCLC 95.9% | NCI-H522 lung 87.3% | A549/ATCC NSCLC 109% | 786-0 renal 95.5% | COLO 205 colon 107%

CCNCc1ccc(O)c2ncccc12
active: HOP-92 NSCLC -8.24% | NCI-H522 lung 8.59%
inactive: NCI-H23 lung 24.1% | NCI-H226 lung 62.4% | NCI-H322M lung 38% | HOP-62 NSCLC 27.8% | NCI-H460 lung 20% | A549/ATCC NSCLC 17.6% | 786-0 renal 39.6% | COLO 205 colon 80.7%

CCOC(=O)c1c(NC(=O)c2ccc(C(C)(C)C)cc2)sc2cc(O)ccc12
active: 786-0 renal -92%
inactive: NCI-H23 lung 89.8% | NCI-H226 lung 87.9% | NCI-H322M lung 87.1% | HOP-62 NSCLC 95.8% | NCI-H460 lung 98.1% | HOP-92 NSCLC 96.8% | NCI-H522 lung 96.1% | A549/ATCC NSCLC 91.9% | COLO 205 colon 110%

Cc1ccc2[nH]c(=O)c3c(c2c1)OC(N)=C(C#N)C31C(=O)c2cccc3cccc1c23 (stereo not given)
inactive: NCI-H23 lung 103% | NCI-H226 lung 91.1% | NCI-H322M lung 100% | HOP-62 NSCLC 98.2% | NCI-H460 lung 101% | HOP-92 NSCLC 104% | NCI-H522 lung 89.3% | A549/ATCC NSCLC 103% | 786-0 renal 100% | COLO 205 colon 103%

COc1cccc(/C=C/C(=O)c2cc3c(N)c(C(=O)Nc4cccc(Cl)c4C)sc3nc2C)c1
active: NCI-H226 lung -23.6% | NCI-H322M lung 7.75% | HOP-62 NSCLC -24.1% | NCI-H460 lung -23.5% | NCI-H522 lung -69.7% | A549/ATCC NSCLC 3.76% | 786-0 renal -43.8% | COLO 205 colon -27.1%
inactive: NCI-H23 lung 20.4% | HOP-92 NSCLC 20.3%

O=c1nc(Nc2nc3ccccc3s2)[nH]c(=O)c2ccccc12
inactive: NCI-H23 lung 99.1% | NCI-H226 lung 92.8% | NCI-H322M lung 105% | HOP-62 NSCLC 91.2% | NCI-H460 lung 103% | HOP-92 NSCLC 83.4% | NCI-H522 lung 96.8% | A549/ATCC NSCLC 106% | 786-0 renal 96% | COLO 205 colon 112%

O=C(N=Nc1c(O)[nH]c2ccccc12)Nc1ccc(Cl)cc1
inactive: NCI-H23 lung 93% | NCI-H226 lung 95.5% | NCI-H322M lung 75.3% | HOP-62 NSCLC 98.6% | NCI-H460 lung 91.3% | HOP-92 NSCLC 80% | NCI-H522 lung 89.8% | A549/ATCC NSCLC 92.5% | 786-0 renal 97.8% | COLO 205 colon 99.5%

CCCCCCCCn1ccc2cc(NC(=O)Cn3cc(CN4CCC(C)CC4)nn3)ccc21
inactive: NCI-H23 lung 79.4% | NCI-H226 lung 69.9% | NCI-H322M lung 28.6% | HOP-62 NSCLC 72.4% | HOP-92 NSCLC 21.8% | NCI-H522 lung 18.7% | A549/ATCC NSCLC 21.1%
active: NCI-H460 lung -70.2% | 786-0 renal 0.91% | COLO 205 colon -74.4%

CCCCCCCC/C=C\CCCCCCCCOc1ccccc1CC(=O)NCC[N+]1(C)CCCCC1
inactive: NCI-H23 lung 58.9% | NCI-H226 lung 67.1% | NCI-H322M lung 96.5% | HOP-62 NSCLC 75.9% | NCI-H460 lung 50.4% | HOP-92 NSCLC 48.1% | NCI-H522 lung 38% | A549/ATCC NSCLC 66.3% | 786-0 renal 96.8% | COLO 205 colon 23%

CC(C(=O)O)n1c(O)c(C=Nc2cccnc2)sc1=S (stereo not given)
inactive: NCI-H23 lung 99.1% | NCI-H226 lung 85.3% | NCI-H322M lung 93.1% | HOP-62 NSCLC 89.5% | NCI-H460 lung 100% | HOP-92 NSCLC 86% | NCI-H522 lung 89.2% | A549/ATCC NSCLC 92.4% | 786-0 renal 95.5% | COLO 205 colon 107%

CC(C)(C)c1cc(C=Nc2cccc(C(F)(F)F)c2)c(O)c(C(C)(C)C)c1
inactive: NCI-H23 lung 88.5% | NCI-H226 lung 91.4% | NCI-H322M lung 95.3% | HOP-62 NSCLC 95.7% | NCI-H460 lung 107% | HOP-92 NSCLC 90.9% | NCI-H522 lung 73.5% | A549/ATCC NSCLC 84.1% | 786-0 renal 107% | COLO 205 colon 119%

CN(C)c1ccc(/C=C/C(=O)c2ccccc2)cc1
inactive: NCI-H23 lung 97.8% | NCI-H226 lung 99.9% | NCI-H322M lung 98.4% | HOP-62 NSCLC 81% | NCI-H460 lung 105% | HOP-92 NSCLC 88% | NCI-H522 lung 60.3% | A549/ATCC NSCLC 65.4% | 786-0 renal 88.8% | COLO 205 colon 93.7%

COc1cc2cc(NCc3ccc(OC(F)F)cc3)nc(C)c2cc1OC
inactive: NCI-H23 lung 45.1% | NCI-H226 lung 75.5% | NCI-H322M lung 53.4% | HOP-62 NSCLC 58.7% | NCI-H460 lung 57.2% | HOP-92 NSCLC 63% | NCI-H522 lung 45.3% | A549/ATCC NSCLC 72.1% | 786-0 renal 61.8% | COLO 205 colon 65.7%
